Gal4-VP16 FLuc – counter-screen for ROR gamma inhibitors: Gal4-VP16 reporter | Drosophila S2 Gal4-VP16 UAS-luciferase, luminescence, 20 h | Potency, µM (top dose mostly 53.6 µM), for the others: at the top dose activity, negative = inhibition, actives largely listed as inhibitors | 310,000 compounds, 3.5% hits;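 also: Gal4-VP16 expression switched on by copper sulfate through the metallothionein promoter; potency is read from the fitted curve at half-maximal effect; % is scaled to controls: 0 for no effect and ±100 for the full control effect; nearly all actives have a fitted effect of over 50% in size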
MCF10A rereplic – DNA re-replication induction in MCF 10a cells; 350,000 compounds, 2.9% hits; MCF 10A DNA re-replication, Hoechst nuclear intensity, 48 h; Potency, µM (series often up to 46.1 µM), for the others: top-dose activity, positive = re-replication, hits mostly activators; also: potency is read from the fitted curve at half-maximal effect; % of control where 0% means no effect; nearly all actives have a fitted effect of over 50% in size
RORg inh – inhibitors of mouse ROR gamma transcriptional activity. P51450. Drosophila S2 Gal4-RORgamma UAS-luciferase reporter, 20 h. Potency, µM (top dose mostly 53.6 µM), inactives show at the top dose activity change, negative = inhibition, most hits filed as inhibitors. 310,000 compounds, 5.4% hits; also: potency is read from the fitted curve at half-maximal effect; % is scaled to controls: 0 for no effect and ±100 for the full control effect; nearly all actives have a fitted effect of over 60% in size
Target sequence (P51450 whole entry, looked up, the tested form may be a part): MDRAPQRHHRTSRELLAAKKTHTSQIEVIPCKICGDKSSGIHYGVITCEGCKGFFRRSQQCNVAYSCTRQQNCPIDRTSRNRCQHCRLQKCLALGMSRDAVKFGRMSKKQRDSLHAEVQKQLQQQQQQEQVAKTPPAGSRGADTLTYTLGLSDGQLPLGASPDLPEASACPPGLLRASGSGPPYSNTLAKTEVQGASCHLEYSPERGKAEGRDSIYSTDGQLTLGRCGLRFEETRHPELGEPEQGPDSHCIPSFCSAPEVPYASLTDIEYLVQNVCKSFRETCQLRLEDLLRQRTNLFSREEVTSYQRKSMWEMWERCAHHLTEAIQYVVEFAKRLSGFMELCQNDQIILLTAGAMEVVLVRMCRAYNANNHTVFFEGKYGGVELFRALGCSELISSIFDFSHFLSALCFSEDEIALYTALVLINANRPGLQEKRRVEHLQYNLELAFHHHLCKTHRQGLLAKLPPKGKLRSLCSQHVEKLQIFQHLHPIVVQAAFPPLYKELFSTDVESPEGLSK
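Schneider cells (Drosophila), stable Gal4 DBD–ROR gamma + UAS-luc; 1 hr cmpd preincubation; Cu2+ induction 700 uM final; 20 hr ambient; luminescence.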
IL-1B inflam inh – inhibitors of inflammasome signaling (IL-1 beta secretion). THP-1 LPS/ATP IL-1B secretion, AlphaLISA, 16 h; hits give low values. activity change, % at 57.5 µM. 360,000 compounds, 4.7% hits; in the data active = activity change below about -50%; inconclusive = mostly about -30% to -49%; also: % is scaled to controls: 0 for no effect and ±100 for the full control effect
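THP-1 cells pretreated 1 hr with compounds (up to 57.5 uM final), then stimulated with LPS (250 ng/mL final) plus ATP (1.25 mM final); secreted IL-1B measured by AlphaLISA after 16 hr, decreased signal indicating inhibition.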
SW480 rerep – inducers of DNA re-replication in SW480 colon cancer cells; 340,000 compounds, 1.8% hits; Potency, µM (top dose mostly 46.1 µM), inactives show top-dose re-replication activation, most hits filed as activators; AID 624297; SW480 DNA re-replication, Hoechst DNA content imaging, 48 h; also: potency is read from the fitted curve at half-maximal effect; % of control where 0% means no effect; nearly all actives have a fitted effect of over 55% in size
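Hoechst fluorescence of nuclei (405 nm excitation, 500-530 nm emission) measured by plate-scanning imager after 48 hr compound exposure at 37 C; re-replication scored as increased number of nuclei with elevated intensity.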
Active calls of the source: *; u = inconclusive; x = not tested or not shown; [ ] = remark or other dose. Sampled rows, rich in hits. Any-hit rate of the full collection: about 11%. Unless noted, calls follow the shape of the dose curve; as a rule, active = well fitted curve in the direction sought with a large enough effect; inconclusive = small, poorly fitted or top-dose-only effect, or another doubt; inactive = no such curve, though single readings can be large; an effect the other way counts as inactive or inconclusive.

SMILES	Gal4-VP16 FLuc	MCF10A rereplic	RORg inh	IL-1B inflam inh	SW480 rerep
CC1Cc2ccccc2N1C(=S)NC(=O)c1ccc(Cl)cc1Cl (configuration not stated)	0.71µM*	13%	0.35µM*	22	5%
COc1cc(/C=N/NC(=O)c2ccc3c(c2)OCCO3)cc(Br)c1O	u	3%	16µM*	-24	0%
O=C(Nc1ccccc1)Nc1cccc2nsnc12	-6%	u	-15%	-74*	23%
Cc1ccccc1NC(=S)NCCC(c1ccccc1)c1ccccc1	13µM*	u	5µM*	-62*	4%
O=C(/C=C/c1cccc([N+](=O)[O-])c1)n1cnc2ccccc21	-7%	3.7µM*	11µM*	-68*	5.8µM*
O=C(O)c1cccc(NC(=S)N/N=C/c2cccnc2)c1	-4%	-1%	u	29	-3%
COc1cc(OC)cc(C(=O)N/N=C\c2ccoc2)c1	-8%	23µM*	-34%	6	5.8µM*
COc1ccc(F)cc1-c1cc(C(=O)NCc2ccc(F)cc2)[nH]n1	x	x	x	-3	x
O=C(N/N=C/c1ccccn1)c1cc(-c2ccc3ccccc3c2)n[nH]1	16µM*	u	16µM*	34	u
CC(C)n1c(SCC(=O)NC2CC2)nnc1C1CC1	-5%	1%	-8%	12	2%
Cc1cccc(C)c1OCC(O)CN1CCN(c2ccccn2)CC1 (configuration not stated)	-1%	-1%	-22%	16	-3%
O=C(CSc1nnc(-c2cnccn2)n1Cc1ccco1)c1ccc(Cl)cc1	u	u	10µM*	-7	u
CC(C)C(=O)Nc1cccc(NC(=O)c2ccc(Cl)cc2Cl)c1	0%	6%	45%	-59*	1%
COc1ccc(/C=C2\SC(=S)N(CCCC(=O)N3CCN(C)CC3)C2=O)cc1	u	u	7.1µM*	-91*	-1%
CC1Cc2c(-c3ccccc3)nc3c(c2CO1)CN(CCOc1ccccc1)CC3 (configuration not stated)	-2%[10 µM]	x	5%[10 µM]	x	x
O=C(N/N=C/c1c[nH]c2ccccc12)c1cc(-c2ccc(-c3ccccc3)cc2)n[nH]1	u	15µM*	5.6µM*	78	u
C[C@]12c3[nH]c4cc(-c5ccco5)ccc4c3CCN1C(=O)[C@@H](CC(=O)NCc1cccc(C(F)(F)F)c1)C[C@@H]2C(=O)N1CCOCC1	x	u	x	-53*	u
CSCC[C@H](N)C(=O)N[C@@H](CCCN=C(N)N)C(=O)N[C@@H](CC(C)C)C(=O)N[C@@H](Cc1ccccc1)C(=O)N[C@H](C(=O)O)C(C)C	-4%	x	4%	x	x
COc1nc(-c2ccccc2)cc(C(F)(F)F)n1	-9%	0%	-11%	13	0%
CC(C)(C)Cc1nnc(NC(=O)CSc2ccccc2)s1	-21%	1%	-36%	0	u
CCc1c2c(nc3cccc(SC)c13)COC2	-4%	x	-12%	x	x
O=C(NCc1ccccn1)C(=O)NCC1OCCN1S(=O)(=O)c1ccc([N+](=O)[O-])cc1 (configuration not stated)	6%	0%	-18%	0	3%
COc1ccc(-n2cnnc2SCC(=O)c2ccc(S(=O)(=O)N3CCOCC3)cc2)cc1	20µM*	-2%	u	-15	0%
O=C(/C=C/c1ccc(Br)cc1)NC1CCCCCC1	-17%	-2%	-6%	-11	1%
O=C(CSc1nc2ccc(Cl)cc2[nH]1)c1c[nH]c2ccccc12	-15%	-1%	33%	-10	2%
COc1ccc(NC(=O)c2nc(C)c(C3(C)CC(c4ccccc4)=NO3)s2)cc1 (configuration not stated)	-2%	3.7µM*	-22%	54	4.6µM*
COc1ccc(N(CC(=O)Nc2cccc(C(C)=O)c2)S(=O)(=O)c2ccc(NC(C)=O)cc2)cc1	-7%	10%	25%	0	-3%
